Assay [1] has as its target Cellular tumor antigen p53 (Homo sapiens) (UniProt P04637). Briefly: TOX21_p53_BLA_p2_ratio: Tox21 HCT-116 p53 Agonism Beta-lactamase Assay, Ratio, Phase 2 (AID 2283592). Summed up:
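Ratio endpoint: beta-lactamase cleavage of CCF4-AM, blue (460 nm) over green (530 nm). HCT116 reporter line; 16 h treatment, 37C; substrate 2 h RT.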

Assay [2] can be described thus: TOX21_p53_BLA_p4_viability: Viability Assessment in the Tox21 HCT-116 p53 Agonism Beta-lactamase Assay, Phase 4 (AID 2283597).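 Note: hits lower the luminescence signal meaning cytotoxicity.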 Summed up: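 Cytotoxicity was inferred from loss of CellTiter-Glo luminescence. HCT116 cells had been dosed with compounds after 5 h plating, incubated 16 h at 37C and 5% CO2, and exposed to the CCF4-AM substrate for 2 h.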
The nature of assay [3]: TOX21_p53_BLA_p5_viability: Viability Assessment in the Tox21 HCT-116 p53 Agonism Beta-lactamase Assay, Phase 5 (AID 2283600). In short, it runs like this: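 Luciferase-coupled ATP quantitation of cells treated for 16 h (37C, 5% CO2) with test chemicals delivered in DMSO via a 217-fold dilution; 4000 cells/well; reagent incubated 30 min at room temperature before luminescence reading.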

For assay [4], the target named is Cellular tumor antigen p53 (Homo sapiens) (UniProt P04637). Briefly: TOX21_p53_BLA_p4_ratio: Tox21 HCT-116 p53 Agonism Beta-lactamase Assay, Ratio, Phase 4 (AID 2283601). In short, it runs like this:
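HCT-116 p53 beta-lactamase reporter cells (4000/well) preincubated 5 h, then compound (217-fold dilution of DMSO stock) for 16 h at 37C. CCF4-AM substrate added 2 h at room temperature; 460/530 nm emission ratio fitted upward versus DMSO.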

Assay [5] has the same target. The experiment in a line: TOX21_p53_BLA_p5_ratio: Tox21 HCT-116 p53 Agonism Beta-lactamase Assay, Ratio, Phase 5 (AID 2283599). In short, it runs like this: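 HCT-116 p53-bla cells (4000/well) plated 5 h, dosed with compound (217-fold DMSO dilution) for 16 h at 37 C; CCF4-AM substrate 2 h at room temperature. Activity is the 460/530 nm emission ratio (405 nm excitation), fitted in gain-of-signal direction versus DMSO.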

Records with an inconclusive call do not appear. Activity calls are given as the source filed them. Rule for the calls: active = hit-call score of the fitted dose curve at least 0.9, where 1 is the maximum; inconclusive = response in the unintended direction; inactive = score below 0.9.

Sequence of Cellular tumor antigen p53 (Homo sapiens) (P04637 whole entry, looked up): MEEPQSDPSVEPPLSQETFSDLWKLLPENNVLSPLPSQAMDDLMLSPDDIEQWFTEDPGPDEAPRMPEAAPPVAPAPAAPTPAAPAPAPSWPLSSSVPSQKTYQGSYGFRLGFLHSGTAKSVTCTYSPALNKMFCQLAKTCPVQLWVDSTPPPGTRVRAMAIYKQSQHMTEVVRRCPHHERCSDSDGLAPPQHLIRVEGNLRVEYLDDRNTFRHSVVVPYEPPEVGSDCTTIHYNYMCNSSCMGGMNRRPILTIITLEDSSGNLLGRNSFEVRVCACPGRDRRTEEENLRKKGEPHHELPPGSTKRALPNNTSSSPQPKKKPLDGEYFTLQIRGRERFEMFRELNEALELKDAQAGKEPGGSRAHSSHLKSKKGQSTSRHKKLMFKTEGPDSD

On to `O=C(O)CCS`, for which the outcome in assay [1], in assay [2], in assay [3] and in assay [4] was inactive.

On to `Nc1cccc2c(=O)[nH][nH]c(=O)c12`, for which the outcome in assay [1], in assay [5], in assay [3] and in assay [4] was inactive.

Consider `CC1COc2c(N3CCN(C)CC3)c(F)cc3c(=O)c(C(=O)O)cn1c23` (stereo unspecified), for which the result in assay [1] and in assay [5] was inactive.

As for `CCCCCCCCCCCCCCCCBr`, the outcome in assay [1] and in assay [5] was inactive.

`CO[C@]1(NC(=O)CSC(F)F)C(=O)N2C(C(=O)O)=C(CSc3nnnn3CCO)CO[C@H]21`: the outcome in assay [1] and in assay [5] was inactive.

Consider `CC(C)N=C=NC(C)C`, for which the outcome in assay [1], in assay [5], in assay [3] and in assay [4] was inactive.

For the compound `CN1C(=O)c2ccc([N+](=O)[O-])cc2C1=O`, the result in assay [1], in assay [5], in assay [3] and in assay [4] was inactive.

On to `CC(C)c1ccccc1C(C)C`, for which the result in assay [1], in assay [3] and in assay [4] was inactive. In assay [5], the AC50 (in general, the midpoint of the concentration-response curve, whichever way the signal moves) is 67 µM (active).

As for `CC(CO)CO`, the result in assay [1], in assay [2] and in assay [4] was inactive.

`CC1(C)S[C@@H]2[C@H](NC(=O)[C@@H](NC(=O)N3CCNC3=O)c3ccccc3)C(=O)N2[C@H]1C(=O)O`: the outcome in assay [1], in assay [5], in assay [3] and in assay [4] was inactive.

Consider `CCCOC(=O)c1ccccc1O`, for which the result in assay [1], in assay [5] and in assay [3] was inactive.

For `CC(C)(C)NCC(O)COc1cccc2c1C[C@H](O)[C@H](O)C2` (stereo partly specified), the outcome in assay [1], in assay [5], in assay [3] and in assay [4] was inactive.

For the compound `CC1(C)Cc2cccc(N)c2O1`, the result in assay [1], in assay [5] and in assay [3] was inactive.

With `CC(C)(C)c1nnc(NS(=O)(=O)c2ccccc2)s1`, the outcome in assay [1], in assay [5] and in assay [3] was inactive.

Turning to `CN(C)CCC(O)(c1ccccc1)c1ccccc1Cl` (stereo unspecified), the result in assay [1], in assay [5] and in assay [3] was inactive.

Consider `CC(=O)Oc1cc(C(C)C)c(OCCN(C)C)cc1C`, for which the result in assay [1], in assay [2] and in assay [4] was inactive.

With `O=C(C(=O)c1ccc(Br)cc1)c1ccc(Br)cc1`, the outcome in assay [1] and in assay [5] was inactive.

Consider `CCCCCCCCCCCCCCCCOP(=O)([O-])OCC[N+](C)(C)C`, for which the result in assay [1] and in assay [5] was inactive.

Turning to `C#CCN[C@@H]1CCc2ccccc21`, the outcome in assay [1], in assay [2] and in assay [4] was inactive.

Regarding `O=C1OC(=O)C2CC=CCC12` (stereo unspecified), the outcome in assay [1], in assay [5] and in assay [3] was inactive.

Turning to `CC(COc1ccccc1)NN` (stereo unspecified), the outcome in assay [1], in assay [2] and in assay [4] was inactive.

For the compound `C=C(C)C(=O)NCCC[N+](C)(C)C`, the result in assay [1], in assay [5], in assay [3] and in assay [4] was inactive.

As to `CC1=C(C(=O)O)N2C(=O)[C@@H](NC(=O)[C@H](N)c3ccccc3)[C@H]2SC1`, the outcome in assay [1], in assay [5] and in assay [3] was inactive.

For `Cc1cc(=O)c(C(=O)N[C@@H](C(=O)N[C@@H]2C(=O)N3C(C(=O)O)=C(CSc4nnnn4C)CS[C@H]23)c2ccc(O)cc2)c[nH]1`, the outcome in assay [1], in assay [5], in assay [3] and in assay [4] was inactive.

The values are drawn from PubChem BioAssay (EPA / NIEHS).
